From PubChem BioAssay
The list is not random: actives were taken first. Their share in the collection is about 2.1%.
HIF-2a block: inhibitors of HIF-2a. inhibition, % at 18.8 µM. 786-0 RCC cells HIF-2a reporter, luciferase luminescence, overnight. 0.72% of 360,000 active;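 active = inhibition of the luminescence signal of 40% or more relative to plate controls, in a single-dose primary screen at 18.75 µM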
EWS-Fli block: EWS/Fli transcriptional activity inhibition | A673 NR0B1-luciferase reporter, viability-normalised | inhibition, % at 12.6 µM | 0.67% of 350,000 active;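 active = mean inhibition of at least 50% after viability correction, with every replicate also passing that limit; inconclusive = mean reaches 50% but only one of two replicates passes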;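 note: firefly luciferase signal divided by Alamar Blue viability fluorescence both relative to DMSO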
KKLEB cytotox: CF airway cell cytotoxicity counter-screen; KKLEB CF airway cells viability, ATPlite luminescence, overnight; stronger effect = lower value; cells stimulated with P. aeruginosa culture filtrate; activity change (cytotoxicity), % at 5 µM; 0.36% of 360,000 active; AID 602141;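 active = corrected activity change at or below -50% at 5 µM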
PAX8 inh HTS: PAX8 transcriptional activity inhibition; RMG-I TPO-luciferase reporter, SteadyGlo, 24 h; inhibition, % at 12.6 µM; 1.2% of 360,000 active; AID 652154;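 active = mean replicate inhibition at least 60% with every replicate also reaching 60%; inconclusive = only one of the two criteria is met; inactive = mean below 60% and not all replicates reaching 60%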;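 note: luciferase light reporting Pax8 driven TPO promoter activity; plate controls were median of neutral control wells for no effect and mitoxantrone controls for full effect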
CF NFkB block: blocks PAF-induced NF-kB reporter in cystic fibrosis cells; KKLEB NF-kB-GFP reporter, GFP fluorescence overnight; inhibition, % at 5 µM; 0.86% of 360,000 active; AID 588850;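 active = at least 50% inhibition at 5 µM, scaled per plate between neutral and stimulator controls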;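 note: PAF is a Pseudomonas aeruginosa culture filtrate used as stimulus; plate controls were PAF-stimulated DMSO wells for no effect and unstimulated DMSO wells for full effect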
* marks the source's active call; other numbers are inactive results; u = inconclusive; x = not tested or not shown; ! = a repeat was not active.

SMILES | HIF-2a block | EWS-Fli block | KKLEB cytotox | PAX8 inh HTS | CF NFkB block
COc1cc(N(C)C)ccc1C=c1c2ccccc2n2c1cc(-c1ccccc1)[n+]2C | 90* | 36 | -26 | 88* | -64
CO[C@@H]1CN(C)C(=O)c2cc(NC(=O)Nc3ccccc3)ccc2OC[C@H](C)N(C(=O)CC2CC2)C[C@@H]1C | x | -4 | x | 22 | x
CCCCC(=NCCc1c(C)[nH]c2ccccc12)C1=C(O)CC(c2ccccc2)CC1=O (stereo not given) | -3 | 51* | -20 | 26 | 13
COCCOC(=O)N1C(=O)[C@@]2(c3cc(C#Cc4ccc(OC)cc4)ccc31)[C@H](c1ccc(O)cc1)N1[C@H](c3ccccc3)[C@H](c3ccccc3)OC(=O)[C@H]1[C@@H]2C(=O)N1CCCCCCC1 | x | -19 | x | 5 | x
CC(=O)c1cc2ccc(O)cc2oc1=O | 17 | 0 | 6 | 4 | 12
C[C@@H]1CCCCO[C@H](CN(C)C(=O)C2CCCCC2)[C@H](C)CN([C@H](C)CO)C(=O)c2cc(NC(=O)NC3CCCCC3)ccc2O1 | x | -4 | x | 13 | x
CCCC#Cc1ccc(CC[C@H]2O[C@H]3CC[C@H](CO)O[C@H]3C[C@@H]2n2cc(C(C)(C)O)nn2)cc1 | x | x | x | -18 | x
CCC(C)n1ncn(-c2ccc(N3CCN(c4ccc(OCC5COC(Cn6cncn6)(c6ccc(Cl)cc6Cl)O5)cc4)CC3)cc2)c1=O (stereo not given) | 24 | 25 | -2 | 3 | 63*
Oc1cccc2cc(Nc3ccccc3)cnc12 | -76 | 41 | -3 | 94* | 34
COCCNC(=O)C[C@H]1C=C[C@@H](NC(=O)NC2CCCCC2)[C@H](CO)O1 | x | -7 | x | -1 | x
C[C@@H]1CCCCO[C@@H](CN(C)Cc2ccc(Cl)c(Cl)c2)[C@@H](C)CN([C@H](C)CO)C(=O)c2cc(NC(=O)Nc3ccc(C(F)(F)F)cc3)ccc2O1 | x | 1 | x | 59 | x
Cc1ccc(S(=O)(=O)n2nc(C)cc2C)cc1 | 3 | x | 13 | -11 | -6
COc1cc([N+](=O)[O-])ccc1N/C=C/C(=O)c1cccs1 | -211 | x | -58* | x | -50
C[C@H]1CN([C@@H](C)CO)C(=O)Cc2cc(NC(=O)c3ccncc3)ccc2O[C@@H]1CN(C)Cc1ccc(C(=O)Nc2ccccc2N)cc1 | x | -7 | x | -20 | x
O=C(c1ccccc1)c1ccc(CN2C(=O)c3ccccc3C2=O)o1 | -5 | 10 | 3 | x | 12
c1ccc(CNc2nc(-c3ccccc3)nc3ccccc23)cc1 | -2 | 14 | -6 | -28 | 5
CN1C=C/C(=C\c2cc[n+](C)c3ccccc23)c2ccccc21 | -13 | 74* | -29 | 97* | 56*
O=C(Nc1nc2ccccc2n1Cc1ccccc1)c1ccc(COc2ccccc2[N+](=O)[O-])o1 | 7 | 21 | -68* | x | 46
COc1ccc(-c2cc(C(=O)Nc3cc(OC)cc(C(=O)Nc4cccc(C(F)(F)F)c4)c3)[nH]n2)cc1 | -16 | 2 | -26 | 72*! | 32
COc1ccc(S(=O)(=O)N(C)C[C@H]2OCCCC[C@H](C)Oc3ccc(NC(=O)Nc4cccc5ccccc45)cc3C(=O)N([C@H](C)CO)C[C@H]2C)cc1 | x | 3 | x | 6 | x
COc1ccc(C2C(C#N)=C(N)Oc3cc(O)ccc32)cc1 (stereo not given) | -4 | 5 | -6 | -5 | 15
COc1ccc(N/C=C/C(=O)c2ccccc2)cc1 | -55 | 39 | -54* | -75 | -18
Oc1ccc(C[C@H]2CN([C@@H](Cc3cccc(O)c3)CN3CCC[C@@H]3CN3C(=S)NC[C@@H]3Cc3ccccc3)C(=S)N2CC2CCCCC2)cc1 | -58 | 31 | -18 | 75* | 48
Cc1ccc(S(=O)(=O)Nc2ccc3c(c2)C(=O)N([C@@H](C)CO)C[C@@H](C)[C@H](CN(C)Cc2ccc4c(c2)OCO4)OCCCC[C@H](C)O3)cc1 | x | 22 | x | 36 | x
Cc1cccc(OCc2nc(-c3cccnc3)no2)c1 | -103 | -38 | 11 | 92* | -13
SMILES | HIF-2a block | EWS-Fli block | KKLEB cytotox | PAX8 inh HTS | CF NFkB block
CC1CCCN(c2ccc([N+](=O)[O-])cc2C(=O)c2ccccc2)C1 (stereo not given) | 23 | 59* | -19 | 57 | 27
C[C@H](CO)N1C[C@H](C)[C@@H](CN(C)S(=O)(=O)c2ccc(F)cc2)Oc2cc(C#Cc3ccncc3)ccc2S1(=O)=O | x | -6 | x | x | x
CCOc1ccc(C(=O)Nc2nc(C)c(C(=O)OC)s2)cc1 | -166 | 73* | -14 | -62 | 6
O=C1C=C(Nc2ccccc2)c2ccccc2C1=O | 15 | 2 | -25 | 12 | 72*
CCc1c(C)sc(NC(=O)c2cc(-c3cc(OC)ccc3OC)on2)c1C#N | 16 | x | -70* | x | 40
CCCNC(=O)[C@H]1[C@H](CO)[C@H]2Cn3c(ccc(-c4ccccc4F)c3=O)[C@H]2N1C(=O)CC | x | 4 | x | -9 | x
COc1ccc(N=CC2=C(O)c3ccccc3C2=O)c(OC)c1 | 55* | x | -77* | x | -15
C[C@@H]1CN([C@@H](C)CO)C(=O)c2cc(NC(=O)Nc3ccc(C(F)(F)F)cc3)ccc2O[C@@H](C)CCCCO[C@H]1CN(C)Cc1ccc(Cl)c(Cl)c1 | x | -4 | x | 93* | x
C[C@@H]1CCCCO[C@H](CN(C)CC2CCCCC2)[C@H](C)CN([C@H](C)CO)C(=O)c2cc(NS(=O)(=O)c3ccc(Cl)cc3)ccc2O1 | x | 63* | x | 95* | x
Cc1ccc(S(=O)(=O)c2nc(S(=O)(=O)c3ccccc3)sc2N2CCN(CCO)CC2)cc1 | 0 | 20 | 4 | 71* | 4
CC(=O)Nc1cccc(NC(=O)Cc2cccs2)c1 | 9 | -1 | 1 | -13 | 10
Cc1[nH]c2ccccc2c1C1=CC(=O)C=CC1=O | 16 | 21 | -13 | 21 | 74*
O=C(CSc1cccc[n+]1[O-])Nc1cc(S(=O)(=O)N2CCOCC2)ccc1Cl | 5 | x | 1 | x | -7
CC(C)NC(=O)N(C)C[C@@H]1Oc2ccc(NC(=O)C3CCCCC3)cc2CC(=O)N([C@@H](C)CO)C[C@@H]1C | x | -8 | x | -22 | x
Cc1noc(C)c1NC(=O)Nc1ccc2c(c1)C(=O)N([C@@H](C)CO)C[C@H](C)[C@H](CN(C)C)OCCCC[C@@H](C)O2 | x | 0 | x | 3 | x
